Measured values reported in PubChem BioAssay (NCI).
Compounds without any hit were thinned out: in the full panel of roughly 83,000, 20% have a hit.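 In brief: 96-well plates, 48 h treatment, single concentration, percent growth endpoint.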 Unmarked numbers belong to inactive results. Active and inactive are the calls of the source. The calls were made as follows: active = growth percent below 10; inactive = the rest.

Experiments:
Assay in all cases: NCI-60 one-dose screen, 48 h (100 = growth as untreated, 0 = no growth, -100 = all killed)
Details in all cases: 10 µM unless noted
NCI-H23 lung = tested on: NCI-H23 lung
NCI-H226 lung = tested on: NCI-H226 lung
NCI-H322M lung = tested on: NCI-H322M lung
HOP-62 NSCLC = tested on: HOP-62 NSCLC
NCI-H460 lung = tested on: NCI-H460 lung
HOP-92 NSCLC = tested on: HOP-92 NSCLC
NCI-H522 lung = tested on: NCI-H522 lung
A549/ATCC NSCLC = tested on: A549/ATCC NSCLC
786-0 renal = tested on: 786-0 renal
COLO 205 colon = tested on: COLO 205 colon
DU-145 prostate = tested on: DU-145 prostate
K-562 leukemia = tested on: K-562 leukemia
MALME-3M melanoma = tested on: MALME-3M melanoma
MDA-MB-231 breast = tested on: MDA-MB-231 breast
RXF 393 renal = tested on: RXF 393 renal
SF-268 CNS = tested on: SF-268 CNS
SF-295 CNS = tested on: SF-295 CNS
SF-539 CNS = tested on: SF-539 CNS
UACC-257 melanoma = tested on: UACC-257 melanoma
M14 melanoma = tested on: M14 melanoma

Question: How did the growth (NCI-H23 lung) turn out when COc1ccc(/C=C2\Oc3cc(OCCCN4CCCCC4)ccc3C2=O)cc1OC was run?
Answer: 92.1%

Question: And the growth (NCI-H226 lung)?
Answer: 90%

Question: What about the growth (NCI-H322M lung) of the same compound?
Answer: 92.1%

Question: And the growth (HOP-62 NSCLC)?
Answer: 85.7%

Question: And the growth (NCI-H460 lung)?
Answer: 89%

Question: And the growth (HOP-92 NSCLC)?
Answer: 65.9%

Question: What about the growth (NCI-H522 lung) of the same compound?
Answer: 99.1%

Question: And the growth (A549/ATCC NSCLC)?
Answer: 93.6%

Question: And the growth (786-0 renal)?
Answer: 88.7%

Question: What about the growth (COLO 205 colon) of the same compound?
Answer: 98.3%

Question: What about the growth (DU-145 prostate) of the same compound?
Answer: 95.9%

Question: What about the growth (K-562 leukemia) of the same compound?
Answer: -22.8% (active)

Question: And the growth (MALME-3M melanoma)?
Answer: 104%

Question: What about the growth (MDA-MB-231 breast) of the same compound?
Answer: 78.6%

Question: And the growth (RXF 393 renal)?
Answer: 74.4%

Question: And the growth (SF-268 CNS)?
Answer: 86.5%

Question: What about the growth (SF-295 CNS) of the same compound?
Answer: 102%

Question: And the growth (SF-539 CNS)?
Answer: 91.5%

Question: What about the growth (UACC-257 melanoma) of the same compound?
Answer: 102%

Question: And the growth (M14 melanoma)?
Answer: 98.7%

Question: C/C(=N\NC(=O)CSc1nc2ccccc2c(=O)n1CCc1ccc(S(N)(=O)=O)cc1)c1ccccn1 was tested. Which growth (NCI-H23 lung) did it give?
Answer: 50.4%

Question: And the growth (NCI-H226 lung)?
Answer: 43.4%

Question: And the growth (NCI-H322M lung)?
Answer: 25.9%

Question: What about the growth (HOP-62 NSCLC) of the same compound?
Answer: 25.2%

Question: And the growth (NCI-H460 lung)?
Answer: 12.1%

Question: What about the growth (HOP-92 NSCLC) of the same compound?
Answer: 67.5%

Question: And the growth (NCI-H522 lung)?
Answer: 18.9%

Question: What about the growth (A549/ATCC NSCLC) of the same compound?
Answer: 21.1%

Question: And the growth (786-0 renal)?
Answer: 34.8%

Question: What about the growth (COLO 205 colon) of the same compound?
Answer: 8.47% (active)

Question: What about the growth (DU-145 prostate) of the same compound?
Answer: 44.1%

Question: What about the growth (K-562 leukemia) of the same compound?
Answer: 25.2%

Question: What about the growth (MALME-3M melanoma) of the same compound?
Answer: 36.5%

Question: And the growth (MDA-MB-231 breast)?
Answer: 27.4%

Question: What about the growth (RXF 393 renal) of the same compound?
Answer: 52.8%

Question: And the growth (SF-268 CNS)?
Answer: 34.3%

Question: And the growth (SF-295 CNS)?
Answer: 13.4%

Question: What about the growth (SF-539 CNS) of the same compound?
Answer: 29.8%

Question: And the growth (UACC-257 melanoma)?
Answer: 45.9%

Question: What about the growth (M14 melanoma) of the same compound?
Answer: 17.6%

Question: How did the growth (NCI-H23 lung) turn out when c1ccc2c(-c3c[nH]c4ccccc34)c3c(cc2c1)[nH]c1ccccc13 was run?
Answer: 69.9%

Question: And the growth (NCI-H226 lung)?
Answer: 86.2%

Question: What about the growth (NCI-H322M lung) of the same compound?
Answer: 83.7%

Question: What about the growth (HOP-62 NSCLC) of the same compound?
Answer: 60.4%

Question: What about the growth (NCI-H460 lung) of the same compound?
Answer: 68.9%

Question: What about the growth (HOP-92 NSCLC) of the same compound?
Answer: 83.3%

Question: And the growth (NCI-H522 lung)?
Answer: 51.7%

Question: What about the growth (A549/ATCC NSCLC) of the same compound?
Answer: 62%

Question: What about the growth (786-0 renal) of the same compound?
Answer: 51.9%

Question: What about the growth (COLO 205 colon) of the same compound?
Answer: 83.3%

Question: And the growth (DU-145 prostate)?
Answer: 93.7%

Question: What about the growth (K-562 leukemia) of the same compound?
Answer: 25.1%

Question: What about the growth (MALME-3M melanoma) of the same compound?
Answer: 78.9%

Question: And the growth (MDA-MB-231 breast)?
Answer: 71.6%

Question: What about the growth (RXF 393 renal) of the same compound?
Answer: 33.5%

Question: And the growth (SF-268 CNS)?
Answer: 66.7%

Question: And the growth (SF-295 CNS)?
Answer: 85.4%

Question: What about the growth (SF-539 CNS) of the same compound?
Answer: 59%

Question: What about the growth (UACC-257 melanoma) of the same compound?
Answer: 77.6%

Question: What about the growth (M14 melanoma) of the same compound?
Answer: 39.2%

Question: CC(C)c1ccc(Nc2ccc3c(OCCCN4CCN(C)CC4)cccc3n2)cc1 was tested. Which growth (NCI-H23 lung) did it give?
Answer: 70.8%

Question: And the growth (NCI-H226 lung)?
Answer: 83.9%

Question: What about the growth (NCI-H322M lung) of the same compound?
Answer: 82.6%

Question: And the growth (HOP-62 NSCLC)?
Answer: 64.1%

Question: And the growth (NCI-H460 lung)?
Answer: 52.1%

Question: And the growth (HOP-92 NSCLC)?
Answer: 56.5%

Question: And the growth (NCI-H522 lung)?
Answer: 83.2%

Question: And the growth (A549/ATCC NSCLC)?
Answer: 51.5%

Question: And the growth (786-0 renal)?
Answer: 46.5%

Question: What about the growth (COLO 205 colon) of the same compound?
Answer: -65.1% (active)

Question: And the growth (DU-145 prostate)?
Answer: 76.1%

Question: And the growth (MALME-3M melanoma)?
Answer: 39.2%

Question: What about the growth (MDA-MB-231 breast) of the same compound?
Answer: 51.8%

Question: And the growth (RXF 393 renal)?
Answer: 48.9%

Question: And the growth (SF-268 CNS)?
Answer: 71.8%

Question: What about the growth (SF-295 CNS) of the same compound?
Answer: 38.8%

Question: And the growth (SF-539 CNS)?
Answer: 73.5%

Question: And the growth (UACC-257 melanoma)?
Answer: 71.9%

Question: Which growth (NCI-H23 lung) does the source give for CCCCCCNC(=O)Oc1ccc(/C(=C(\C)c2ccccc2)c2ccc(OCCCN(C)C)cc2)cc1 here?
Answer: 82.8%

Question: What about the growth (NCI-H226 lung) of the same compound?
Answer: 104%

Question: And the growth (NCI-H322M lung)?
Answer: 75.2%

Question: And the growth (HOP-62 NSCLC)?
Answer: 98.3%

Question: What about the growth (NCI-H460 lung) of the same compound?
Answer: 39.1%

Question: And the growth (HOP-92 NSCLC)?
Answer: 83.7%

Question: What about the growth (NCI-H522 lung) of the same compound?
Answer: 88.9%

Question: And the growth (A549/ATCC NSCLC)?
Answer: 72.7%

Question: And the growth (786-0 renal)?
Answer: 71%

Question: And the growth (COLO 205 colon)?
Answer: 58.1%

Question: And the growth (DU-145 prostate)?
Answer: 99.6%

Question: What about the growth (K-562 leukemia) of the same compound?
Answer: 3.9% (active)

Question: What about the growth (MALME-3M melanoma) of the same compound?
Answer: 54%

Question: And the growth (MDA-MB-231 breast)?
Answer: 82.7%

Question: What about the growth (RXF 393 renal) of the same compound?
Answer: 75.4%

Question: What about the growth (SF-268 CNS) of the same compound?
Answer: 79.4%

Question: What about the growth (SF-295 CNS) of the same compound?
Answer: 93.7%

Question: And the growth (SF-539 CNS)?
Answer: 79.4%

Question: And the growth (UACC-257 melanoma)?
Answer: 86.2%

Question: What about the growth (M14 melanoma) of the same compound?
Answer: 40.1%

Question: Which results are given for CCc1ccc(CNc2ccc(N3CCOCC3)c(C(=O)O)c2)cc1?
Answer: growth (NCI-H23 lung): 95.2%; growth (NCI-H226 lung): 109%; growth (NCI-H322M lung): 102%; growth (HOP-62 NSCLC): 90.2%; growth (NCI-H460 lung): 130%; growth (HOP-92 NSCLC): 105%; growth (NCI-H522 lung): 83.3%; growth (A549/ATCC NSCLC): 99%; growth (786-0 renal): 98.9%; growth (COLO 205 colon): 101%; growth (DU-145 prostate): 105%; growth (K-562 leukemia): 111%; growth (MALME-3M melanoma): 101%; growth (MDA-MB-231 breast): 114%; growth (RXF 393 renal): 121%; growth (SF-268 CNS): 95.6%; growth (SF-295 CNS): 103%; growth (SF-539 CNS): 100%; growth (UACC-257 melanoma): 106%; growth (M14 melanoma): 99.7%

Question: O=C1NN(C(=O)c2ccccc2)C(c2ccc(Cl)c(Cl)c2)=C/C1=C\c1ccc([N+](=O)[O-])cc1 was tested. Which growth (NCI-H23 lung) did it give?
Answer: 85.3%

Question: What about the growth (NCI-H226 lung) of the same compound?
Answer: 88.7%

Question: And the growth (NCI-H322M lung)?
Answer: 98%

Question: What about the growth (HOP-62 NSCLC) of the same compound?
Answer: 101%

Question: And the growth (NCI-H460 lung)?
Answer: 83%

Question: What about the growth (HOP-92 NSCLC) of the same compound?
Answer: 3.02% (active)

Question: And the growth (NCI-H522 lung)?
Answer: 63.8%

Question: What about the growth (A549/ATCC NSCLC) of the same compound?
Answer: 96.2%

Question: What about the growth (786-0 renal) of the same compound?
Answer: 102%

Question: What about the growth (COLO 205 colon) of the same compound?
Answer: 27.9%

Question: What about the growth (DU-145 prostate) of the same compound?
Answer: 108%

Question: And the growth (MALME-3M melanoma)?
Answer: 88.3%

Question: What about the growth (MDA-MB-231 breast) of the same compound?
Answer: 80.4%

Question: And the growth (RXF 393 renal)?
Answer: 74.3%

Question: What about the growth (SF-268 CNS) of the same compound?
Answer: 74.8%

Question: And the growth (SF-295 CNS)?
Answer: 88.5%

Question: And the growth (SF-539 CNS)?
Answer: 90.5%

Question: What about the growth (UACC-257 melanoma) of the same compound?
Answer: 96.5%

Question: What does the source list for C[C@H](c1nc2ccc(N)cc2[nH]1)[C@H]1CC[C@H]2[C@@H]3CCC4=CC(=O)CC[C@]4(C)[C@H]3CC[C@]12C?
Answer: growth (NCI-H23 lung): 85.8%; growth (NCI-H226 lung): 91%; growth (NCI-H322M lung): 91.7%; growth (HOP-62 NSCLC): 96.2%; growth (NCI-H460 lung): 97.1%; growth (HOP-92 NSCLC): 43.9%; growth (NCI-H522 lung): 84.3%; growth (A549/ATCC NSCLC): 96.7%; growth (786-0 renal): 59.4%; growth (COLO 205 colon): 81.4%; growth (DU-145 prostate): 88.8%; growth (MALME-3M melanoma): 101%; growth (MDA-MB-231 breast): 91.5%; growth (RXF 393 renal): 44.6%; growth (SF-268 CNS): 82.2%; growth (SF-295 CNS): 57.1%; growth (SF-539 CNS): 53.8%; growth (UACC-257 melanoma): 96.4%
